High-throughput results: PubChem, several laboratories
Measles CPE – protection of cells from measles virus | 1.5% of 140,000 active | Measles virus-infected cells, CPE protection, absorbance | protection (pct of control), % at 4 µM; in the data active = protection mostly above about 24%, no sharp cut-off; inactive = mostly below about 26%
CYP2C19 inh – inhibitors of human CYP2C19; P33261; CYP2C19 Supersomes, luciferin-H EGE luminescence, 30 min; inhibition, % at 5 µM; 21% of 96,000 active;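 active = CYP2C19 inhibition above a set limit at 5 µM in the primary screen, cut at about 50% in these data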
Target sequence (P33261 whole entry, looked up): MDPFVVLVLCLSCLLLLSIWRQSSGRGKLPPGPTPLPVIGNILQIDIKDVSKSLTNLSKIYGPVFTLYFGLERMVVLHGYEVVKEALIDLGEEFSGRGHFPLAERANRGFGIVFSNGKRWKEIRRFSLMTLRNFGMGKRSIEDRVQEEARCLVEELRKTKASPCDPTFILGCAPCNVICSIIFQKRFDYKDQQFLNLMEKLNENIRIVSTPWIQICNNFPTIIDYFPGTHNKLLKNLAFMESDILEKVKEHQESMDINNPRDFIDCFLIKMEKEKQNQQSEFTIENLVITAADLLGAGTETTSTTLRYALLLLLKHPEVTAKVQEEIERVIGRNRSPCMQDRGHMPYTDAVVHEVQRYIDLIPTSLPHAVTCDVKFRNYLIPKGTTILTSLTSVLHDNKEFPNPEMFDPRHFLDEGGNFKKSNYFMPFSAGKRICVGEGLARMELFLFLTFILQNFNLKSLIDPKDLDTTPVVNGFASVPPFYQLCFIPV
CYP2C9 act – activators of human CYP2C9; 1.4% of 96,000 active; recombinant CYP2C9, luciferin-H conversion, luminescence; hits give high values; factor 1 = untreated enzyme, 0 = blocked; activation factor at 5 µM;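 active = activation factor of 2 or more for CYP2C9 at a 5 µM dose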
CYP2C19 act – increases human CYP2C19 enzyme activity | P33261 | recombinant CYP2C19, luciferin-H EGE luminescence; hits give high values; 0 = fully inhibited enzyme, 1 = untreated enzyme | activation factor at 5 µM | 96,000 tested, under 10 active;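 active = activation factor of at least 2 at 5 µM in the primary screen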
CYP2C9 inhib – human CYP2C9 inhibition. 20% of 96,000 active. AID 777. P11712. CYP2C9 Supersomes, luciferin-H conversion, luminescence. inhibition, % at 5 µM;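 active = blocking of liver enzyme CYP2C9 beyond about 50% at 5 µM, limit read from the data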
Numbers stand for hits; n = inactive; x = no result shown. This is a sample that favours compounds with a hit; in the whole collection about 22% have one here.

SMILES	Measles CPE	CYP2C19 inh	CYP2C9 act	CYP2C19 act	CYP2C9 inhib
COc1ccccc1-c1cc(C(=O)N/N=C/c2cccs2)c2ccccc2n1	n	80	n	n	96
CC12CCC(c3c(CO)nn(-c4ccccc4)c31)C2(C)C (centres undefined)	n	59	n	n	n
COc1ccc(NS(=O)(=O)c2ccc3oc(Nc4ccc5c(c4)OCCO5)nc3c2)cc1	93	51	n	n	96
CCc1ccc(C(=O)NCc2ccc(Cl)cc2)cc1	n	x	x	x	x
CCOC(=O)c1cnc2ccc(OC)cc2c1NCCc1ccc(OC)c(OC)c1	n	x	x	x	x
CCOC(=O)N1CCN(c2ccc(C(C)=O)cc2F)CC1	n	x	x	x	x
CC12CCC(c3c(C(=O)O)nn(-c4ccccc4)c31)C2(C)C (centres undefined)	n	n	n	n	n
CCCC(=O)Nc1ccc(Br)c(Cl)c1	n	60.1	n	n	n
Cn1c(=O)[nH]c(=O)c2c1nc(CN1CCN(c3cccc(Cl)c3)CC1)n2CCc1ccccc1	n	n	n	n	n
COc1ccccc1N(CC(=O)NC1CCCC1)C(=O)CCC(=O)Nc1cc(C)on1	n	63	n	n	65
CCC(C(=O)OCC(=O)Nc1c(Cl)cccc1Cl)c1ccccc1 (centres undefined)	n	x	x	x	x
Cn1cccc1C(=O)NC(=O)CSc1nnc(C2CC2)n1-c1ccccc1	n	55	n	n	n
O=S(=O)(NCc1csc(-c2cccnc2)n1)c1cccs1	n	n	n	n	n
CC(C)Oc1cccc(C(=O)NC(=S)Nc2cccc(C(F)(F)F)c2)c1	n	n	n	n	n
Cc1cc(C)c(S(=O)(=O)c2ccccc2C)c(Oc2ccccc2)n1	n	69	n	n	56
CC(C(=O)O)n1c(C(F)(F)F)nc2ccccc21 (centres undefined)	n	n	n	n	n
COc1ccc(S(=O)(=O)N(Cc2cc3ccc(OC)cc3[nH]c2=O)CC2COCCO2)cc1 (centres undefined)	n	n	n	n	75
Cc1ccc(-c2cc(C(=O)NCc3cccs3)no2)cc1	n	n	n	n	n
COc1cc2c3c(c1OC)C1(C=CC(=O)C=C1)CC3N(C(=O)c1ccccc1)CC2 (centres undefined)	n	n	n	n	86
CCCCSc1nc(C)cc(SCC(=O)N/N=C/c2cccc(OC)c2O)n1	n	n	n	n	64.3
O=C(COC(=O)c1cc(-c2cccs2)nc2ccccc12)NCc1ccco1	n	54	n	n	90
N/C(=N\S(=O)(=O)c1cccs1)c1ccccc1	n	92	n	n	n
Cc1ccc(C)c(N(C(=O)Cc2cccs2)C(C(=O)NC2CCCC2)c2ccc(C)o2)c1 (centres undefined)	n	n	n	n	73
CCc1cc(=O)oc2cc(C)c3c(C)coc3c12	n	63	n	n	n
Cc1cccc(OCCNC(=O)c2cncc(Br)c2)c1	n	x	x	x	x
SMILES	Measles CPE	CYP2C19 inh	CYP2C9 act	CYP2C19 act	CYP2C9 inhib
CCOC(=O)c1c(C)oc2ccc(NS(=O)(=O)c3ccc4c5c(cccc35)C(=O)N4)cc12	n	x	x	x	x
Cc1ccc(-n2nnc3c(SCC(=O)NCC4CCCO4)ncnc32)cc1 (centres undefined)	n	n	n	n	64
CCCCCCCCCOC(=O)C(CC(=O)O)N1CCOCC1 (centres undefined)	n	n	n	n	77
Cc1nc2ccc(S(=O)(=O)NC(C(=O)Nc3nc4ccc(Cl)cc4s3)C(C)C)cc2s1 (centres undefined)	n	84	n	n	92
CCSc1nc(-c2ccc(OC)cc2)ccc1C#N	n	63	n	n	90
N#CC1=C(N)OC2=C(C(=O)CCC2)C12CCN(C(=O)OCc1ccccc1)CC2	n	99	n	n	66
CCc1nc(SCc2cccnc2)c2c(=O)n(C)c(=O)n(C)c2n1	n	94.3	n	n	n
COc1ccc(/C(C)=N/NC(=S)NCc2ccco2)cc1	n	x	x	x	x
COc1cc(-c2nnc(SCC#CCO)o2)cc(OC)c1OC	n	n	n	n	n
CCN(CC)CCCNC(=O)C1c2cc(OC)c(OC)cc2C(=O)N(C)C1c1cccs1 (centres undefined)	n	74	n	n	n
Cc1nc(N)sc1-c1csc(Nc2ccccn2)n1	n	n	n	n	61
CCOP(=O)(c1c(F)c(F)c(F)c(F)c1F)C1(O)CCCCC1 (centres undefined)	n	n	n	n	n
O=C(COc1ccccc1)Nc1ccc(CSc2ccccc2)cc1	n	n	n	n	n
CCN1CCN(c2ccc([N+](=O)[O-])c(Sc3nc4ccccc4[nH]3)c2)CC1	n	x	x	x	x
Cc1nc2c(C(=O)NCc3cccs3)cnn2c(C)c1Cc1ccccc1	n	x	x	x	x
COc1cc(OC)cc(C(=O)NCCCN2CCN(CCCNC(=O)c3cc(OC)cc(OC)c3)CC2)c1	n	x	x	x	x
O=C(NCCN1CCN(Cc2ccccc2Cl)CC1)Nc1ccccc1	n	n	n	n	n
N#Cc1cc2cc3c(cc2nc1N1CCOCC1)OCO3	n	55	n	n	n
Clc1ccc(Cn2ncc3c(N4CCOCC4)ncnc32)cc1	n	67	n	n	n
O=C(CSc1nnnn1C1CCCCC1)NCc1cccc(C(=O)O)c1	n	n	n	n	n
CC/C(=N\NC(=O)C(N)=O)c1ccccc1O	n	x	x	x	x
COc1cccc(C(C)NC(=O)Nc2cccc(C(F)(F)F)c2)c1 (centres undefined)	n	67	n	n	n
C=CCC1(O)C(=O)N2C(=C1C(=O)OCC)c1ccc3ccccc3c1CC2(C)C (centres undefined)	61	n	n	n	n
COC(=O)c1sc2ncccc2c1OCc1ccc(Cl)cc1	n	n	n	n	n
Cc1cc(NC(=O)c2cc(-c3ccccc3)on2)n(-c2ccccc2)n1	n	n	n	n	n
SMILES	Measles CPE	CYP2C19 inh	CYP2C9 act	CYP2C19 act	CYP2C9 inhib
Cc1cc(C)c(NC(=O)C2CC(=O)N(c3ccc4c(c3)OCCO4)C2)c(C)c1 (centres undefined)	n	n	n	n	n
COc1ccc(-c2cc(C(F)(F)F)c3c(=O)n(-c4ccccc4)[nH]c3n2)cc1	n	n	n	n	63
CCN(c1cccc(C)c1)S(=O)(=O)c1ccc2c3c(cccc13)C(=O)N2	n	x	x	x	x
CN(Cc1ccccc1)C(=O)c1ccc(Cl)c([N+](=O)[O-])c1	n	x	x	x	x
CCN(CCNC(=O)C1CCCN(S(=O)(=O)c2cnc[nH]2)C1)c1ccccc1 (centres undefined)	n	90	n	n	95
Cc1ccc(CNC(=O)C2CCCN(S(=O)(=O)c3c(C)n[nH]c3C)C2)cc1 (centres undefined)	n	71	n	n	n
CC(C)c1cccc(C(C)C)c1NC(=O)Cn1c(=O)cnc2ccccc21	n	x	x	x	x
Cc1ccccc1C(=O)N1CCC(C(N)=O)CC1	n	n	n	n	n
CC(O)c1nc2ccccc2n1CCOc1ccccc1 (centres undefined)	37.9	x	x	x	x
c1ccc(-n2c(-c3ccncc3)nnc2-c2ccco2)cc1	n	80	n	n	n
Cc1ccc(S(=O)(=O)NC(=O)c2cc(C)n(CCCn3ccnc3)c2C)cc1	n	54	n	n	90
COC(=O)C1=C(C)Nc2nnnn2C1c1ccco1 (centres undefined)	n	n	n	n	n
COc1ccc(C2(O)CCN(C(=O)Cc3cccnc3)CC2)cc1	n	58	n	n	n
COc1ccc(-c2oc(/N=C/N3CCOCC3)c(C#N)c2-c2ccc(OC)cc2)cc1	n	64	n	n	90
O=C(O)CSc1nc2ccccc2c(=O)[nH]1	n	n	n	n	n
Cc1ccc(-n2nc(C)c(C3C(C#N)=C(N)OC4=C3C(=O)CCC4)c2Cl)cc1 (centres undefined)	x	91	n	n	53
COc1ccc(Cc2nc(-c3ccccc3)no2)cc1	n	n	n	n	n
CC(Cc1ccccc1)C(=O)NCc1ccccn1 (centres undefined)	n	x	x	x	x
